TR-FRET SRC-2 ct – counter-screen for PPARgamma SRC-2 recruitment agonists: TR-FRET artefact. stronger effect = higher value. TR-FRET ratio at 8 µM. 0.4% of 200,000 active
SRC3 TRFRET art – TR-FRET artefact, counter-screen to PPARgamma/SRC-3 agonist assay | 0.39% of 99,000 active | PPARgamma/SRC-3 format; stronger effect = higher value | TR-FRET ratio at 8 µM
PPARg SRC1 recr – agonists of human PPARgamma SRC-1 coactivator recruitment; activation, % at 8 µM; 0.41% of 200,000 active; PPARgamma-SRC-1 coactivator recruitment biochemical assay; P37231; in the data active = activation above about 19%
SRC1 TRFRET art – flags TR-FRET format artefacts in PPARgamma SRC-1 recruitment agonist screen. TR-FRET ratio at 8 µM. 0.34% of 99,000 active. TR-FRET detection artefact counter-screen, emission ratio; stronger effect = higher value; in the data active = TR-FRET ratio above about 2300
PPARg SRC-3 ag – promotes SRC-3 coactivator recruitment by human PPARgamma; activation, % at 8 µM; biochemical PPARgamma/SRC-3 coactivator recruitment assay; P37231; AID 731; 0.26% of 200,000 active; in the data active = activation above about 23%
PPARg SRC-2 ag – PPARgamma-driven SRC-2 recruitment agonism. activation, % at 8 µM. 0.34% of 200,000 active. AID 1032. PPARgamma LBD-SRC-2 recruitment, biochemical. P37231; in the data active = activation above about 22%
PPARg SRC2 conf – confirmation of agonists of SRC-2 recruitment by human PPARgamma. shares compounds with PPARg SRC-3 ag. activation, % at 8 µM. AID 1297. 52% of 790 active. biochemical SRC-2 recruitment by PPARgamma; in the data active = activation above about 22%
PPARg SRC1 ag – human PPARgamma SRC-1 recruitment agonism, confirmation | activation, % at 8 µM | PPARgamma–SRC-1 coactivator recruitment biochemical assay | shares compounds with PPARg SRC-3 ag | AID 1300 | 43% of 790 active; in the data active = activation above about 20%
PPARg SRC3 ag – confirmation of agonists of SRC-3 recruitment by human PPARgamma; shares compounds with PPARg SRC-3 ag; biochemical PPARgamma-SRC-3 coactivator recruitment, agonist mode; activation, % at 8 µM; 29% of 790 active; AID 1301; in the data active = activation above about 24%
Numbers stand for hits. Sampled rows, rich in hits. Any-hit rate of the full collection: about 0.9%. Rule as the data show it, unless noted: active = TR-FRET ratio above about 2000; inactive = the rest.

How did CCCCC(CC)Cn1c(N)c(C#N)c2nc3ccccc3nc21 (configuration not stated) do in these assays?
TR-FRET SRC-2 ct: inactive; PPARg SRC1 recr: inactive; PPARg SRC-3 ag: inactive; PPARg SRC-2 ag: inactive

What do the screens show for `CSc1cnn(-c2ccccc2)c(=O)c1SC`?
TR-FRET SRC-2 ct: 3988; PPARg SRC1 recr: 105.8; PPARg SRC-3 ag: 151.6; PPARg SRC-2 ag: 120.8; PPARg SRC2 conf: 98.7; PPARg SRC1 ag: 68.1; PPARg SRC3 ag: 67.5

How did CCN(CC)c1ccc(C=Nc2ccc(C)cc2)c(O)c1 do in these assays?
TR-FRET SRC-2 ct: inactive; PPARg SRC1 recr: inactive; PPARg SRC-3 ag: inactive; PPARg SRC-2 ag: inactive

How did COc1ccc(NC(=O)COC(=O)c2ccc([N+](=O)[O-])o2)cc1Cl do in these assays?
TR-FRET SRC-2 ct: inactive; SRC3 TRFRET art: inactive; PPARg SRC1 recr: inactive; SRC1 TRFRET art: inactive; PPARg SRC-3 ag: inactive; PPARg SRC-2 ag: inactive

What do the screens show for `COC(=O)c1c(NC(=S)Nc2ccc(CC(=O)O)cc2)sc(C)c1C`?
TR-FRET SRC-2 ct: inactive; SRC3 TRFRET art: inactive; PPARg SRC1 recr: 22.4; SRC1 TRFRET art: inactive; PPARg SRC-3 ag: inactive; PPARg SRC-2 ag: inactive; PPARg SRC2 conf: 50.3; PPARg SRC1 ag: 36.2; PPARg SRC3 ag: 31.1

Results for N#CC(=C=[N-])C1=C(C#N)C(c2ccccc2F)C([n+]2ccccc2)C(O)(C2CC2)N1 (configuration not stated) ?
TR-FRET SRC-2 ct: 3792; PPARg SRC1 recr: 32; PPARg SRC-3 ag: 71; PPARg SRC-2 ag: 75; PPARg SRC2 conf: inactive; PPARg SRC1 ag: inactive; PPARg SRC3 ag: inactive

Results for CCn1c(C)nc2cc(S(=O)(=O)N3CCCC3)ccc21 ?
TR-FRET SRC-2 ct: inactive; PPARg SRC1 recr: inactive; PPARg SRC-3 ag: inactive; PPARg SRC-2 ag: 24; PPARg SRC2 conf: inactive; PPARg SRC1 ag: inactive; PPARg SRC3 ag: inactive

What do the screens show for `Cc1ccc(OCC(=O)NNC(=O)C(=O)NC(C)(C)C)cc1`?
TR-FRET SRC-2 ct: inactive; SRC3 TRFRET art: inactive; PPARg SRC1 recr: 21; SRC1 TRFRET art: 2454; PPARg SRC-3 ag: inactive; PPARg SRC-2 ag: inactive

What do the screens show for `N#CCCN1CCN(C(=S)c2ccc(-c3ccc(Cl)cc3)o2)CC1`?
TR-FRET SRC-2 ct: inactive; PPARg SRC1 recr: 24; PPARg SRC-3 ag: inactive; PPARg SRC-2 ag: inactive; PPARg SRC2 conf: 31; PPARg SRC1 ag: 28; PPARg SRC3 ag: inactive

What do the screens show for `CC(C)(C)c1ccc(OCCCC(=O)N2CCOCC2)cc1`?
TR-FRET SRC-2 ct: inactive; SRC3 TRFRET art: inactive; PPARg SRC1 recr: inactive; SRC1 TRFRET art: inactive; PPARg SRC-3 ag: inactive; PPARg SRC-2 ag: inactive

Results for O=C(Cc1ccccc1)NC1(Cc2ccc(O)cc2)CCCCC1 ?
TR-FRET SRC-2 ct: inactive; SRC3 TRFRET art: inactive; PPARg SRC1 recr: inactive; SRC1 TRFRET art: inactive; PPARg SRC-3 ag: inactive; PPARg SRC-2 ag: inactive

What do the screens show for `COc1ccc(C2=C(CC(=O)O)C(=O)CC2)cc1`?
TR-FRET SRC-2 ct: inactive; SRC3 TRFRET art: inactive; PPARg SRC1 recr: inactive; SRC1 TRFRET art: inactive; PPARg SRC-3 ag: inactive; PPARg SRC-2 ag: inactive

What do the screens show for `CCOC(=O)c1ccc2c(c1)N(CC#N)C(=O)C(C)(C)O2`?
TR-FRET SRC-2 ct: inactive; SRC3 TRFRET art: inactive; PPARg SRC1 recr: inactive; SRC1 TRFRET art: inactive; PPARg SRC-3 ag: inactive; PPARg SRC-2 ag: inactive

How did Cc1[nH]n(-c2c(Cl)cc(Cl)cc2Cl)c(=O)c1C=Nc1ccc(S(=O)(=O)N2CCOCC2)cc1 do in these assays?
TR-FRET SRC-2 ct: inactive; SRC3 TRFRET art: inactive; PPARg SRC1 recr: inactive; SRC1 TRFRET art: inactive; PPARg SRC-3 ag: inactive; PPARg SRC-2 ag: inactive

What do the screens show for `CN(C)c1ccc(N/C=C/C(=O)C(C)(C)C)cc1`?
TR-FRET SRC-2 ct: 2723; PPARg SRC1 recr: inactive; PPARg SRC-3 ag: 70; PPARg SRC-2 ag: 81; PPARg SRC2 conf: inactive; PPARg SRC1 ag: inactive; PPARg SRC3 ag: inactive

Results for O=C1c2cccc(OCC(=O)N3CCCc4ccccc43)c2CCN1Cc1ccc(Br)cc1 ?
TR-FRET SRC-2 ct: inactive; SRC3 TRFRET art: inactive; PPARg SRC1 recr: inactive; SRC1 TRFRET art: inactive; PPARg SRC-3 ag: inactive; PPARg SRC-2 ag: inactive

Compound activity deposited in PubChem by The Scripps Research Institute Molecular Screening Center.
